Source: PubChem BioAssay (NCI)
About 83,000 compounds went through this panel and 20% of them were active in at least one assay; those are over-represented in the sample as a whole.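 A percent growth of 40 corresponds to 60% growth inhibition; 0 means no net growth; -100 means all cells died. Active threshold: below 10.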 Unmarked numbers belong to inactive results. Calls of active or inactive are those of the source.

How the values were obtained:
Assay in all cases: NCI-60 one-dose screen, 48 h (100 = growth as untreated, 0 = no growth, -100 = all killed)
Conditions in all cases: 10 µM unless noted
[1] = test system: SK-MEL-2 melanoma
[2] = test system: EKVX NSCLC
[3] = test system: SN12C renal
[4] = test system: UO-31 renal
[5] = test system: TK-10 renal
[6] = test system: ACHN renal
[7] = test system: CAKI-1 renal
[8] = test system: A498 renal
[9] = test system: CCRF-CEM leukemia
[10] = test system: MOLT-4 leukemia

| SMILES | growth [1] | growth [2] | growth [3] | growth [4] | growth [5] | growth [6] | growth [7] | growth [8] | growth [9] | growth [10] |
| --- | --- | --- | --- | --- | --- | --- | --- | --- | --- | --- |
| O=C1CCC(N2C(=O)c3cccc(NCCOCCOCCOCCC(=O)NCCCC(=O)NC(c4ccc5c(c4)OCO5)c4cc(Cl)c5cccnc5c4O)c3C2=O)C(=O)C1 (stereo not given) | -5.74% (active) | 38.1% | 26.9% | 64.5% | 95.2% | 89.3% | 69.8% | 104% | -4.69% (active) | 8.18% (active) |
| COc1ccc2[nH]cc(-c3cc4nc(-c5cn(C)c6ncccc56)cc(N)n4n3)c2c1 | 97.2% | 55.1% | 26.2% | 12.3% | 78.1% | 7.66% (active) | -65.2% (active) | 116% | -34.3% (active) | -9.04% (active) |
| COc1ccc(-c2nc3ccc(-c4nnc(SCc5ccccc5)o4)cc3[nH]2)cc1OC | 66.4% | 58.1% | -2.42% (active) | -8.65% (active) | 23% | -45.4% (active) | 16.2% | 117% | 76.4% | 78.8% |
| Cc1ccc2c(c1)nc(-c1ccccc1)n2CC(=O)N=Nc1c(O)[nH]c2ccc(Cl)cc12 | -75.4% (active) | -31.9% (active) | -77.9% (active) | -89.6% (active) | -15.1% (active) | -89.5% (active) | -42.6% (active) | -71.1% (active) | 4.22% (active) | -20.3% (active) |
| Fc1cccc(CNc2nc(SCCN3CCOCC3)nc3c2cnn3CC(Cl)c2ccc(Br)cc2)c1 (stereo not given) | 13.5% | 41.1% | 36.5% | -3.52% (active) | 46.7% | 17.3% | 26.7% | 57.2% | 6.67% (active) | -23.8% (active) |
| Cc1cccc(NCC(=O)N2CCN(c3ncnc4c3cnn4-c3ccccc3)CC2)c1 | 46.7% | 53.7% | 76.9% | 34.3% | 93.8% | 45.4% | 47.8% | 108% | 62.7% | 58.2% |
| COC(=O)c1c(C(=O)OC)c2ccc3c4ccccc4ccc3n2c1C(=O)C(C)Br (stereo not given) | 26.9% | 86.5% | 35.7% | 45% | 58.1% | 43.9% | 71.3% | 87.2% | -4.34% (active) | 0.188% (active) |
| COc1cccc(C(N)=Nc2ccc(OCCCCCCCCn3cncn3)cc2)c1 | 14% | 37.4% | 20.6% | 39.5% | 57% | 28% | 40.3% | 94.3% | 16.4% | 16.8% |
| COc1ccc2c(c1)C(=O)N(C)C2C1c2c(cc3c(c2OC)OCO3)CCN1C (stereo not given) | 57.5% | 62.6% | 76.9% | 49.4% | 78.6% | 46.5% | 31.6% | 91.5% | 66.3% | 46.4% |
| CN1C(=O)C(O)(CC(=O)c2cc3ccccc3oc2=O)c2ccccc21 (stereo not given) | 111% | 90.1% | 88.8% | 57.3% | 116% | 98.1% | 86.1% | 162% | 92% | 83.4% |
| COc1c(B(O)O)cc(F)cc1-c1nc2c(F)cc3[nH]ncc3c2c2c1CCCC2 | 46.8% | 13.5% | 17.2% | 3.57% (active) | 21.3% | 4.28% (active) | 0.122% (active) | -30.7% (active) | -3.23% (active) | 17% |
| CC(C)(C)OC(=O)N1C/C(=C\c2ccc(F)cc2)C(=O)/C(=C/c2ccc(F)cc2)C1 | -36.4% (active) | -52.6% (active) | -93.7% (active) | -73.5% (active) | 10% | -100% (active) | -37.4% (active) | 97% | -6.19% (active) | -7.57% (active) |
| Fc1ccc(F)c(CNc2nc(SCCN3CCOCC3)nc3c2cnn3CC(Cl)c2ccc(Br)cc2)c1 (stereo not given) | 5.82% (active) | 45.1% | 28.9% | 9.3% (active) | 44.8% | 10.6% | 26.7% | 64.8% | 11.1% | -22.6% (active) |
| CN(C)CCCNC(=S)Nc1ccc(/C=C/c2ccc(Cl)cc2)cc1 | -85.4% (active) | -35.1% (active) | -100% (active) | -95.8% (active) | -87.9% (active) | -97.6% (active) | -77.3% (active) | -47.7% (active) | -16.9% (active) | 0.54% (active) |
| CCN1CCN(Cc2ccc(C(=O)Nc3cccc(Nc4ccc5c(OC)cccc5n4)c3)cc2C(F)(F)F)CC1 | -76% (active) | -95.7% (active) | -90.5% (active) | -85.8% (active) | -86.2% (active) | -100% (active) | -98.3% (active) | -88.8% (active) | -30.5% (active) | -45.4% (active) |
| NS(=O)(=O)c1cccc(Nc2nc(SCC(=O)c3ccc(F)cc3)nc3ccccc23)c1 | -47% (active) | 28% | 15.8% | 17.9% | 44.6% | 25.9% | 21.9% | 71.1% | 1.38% (active) | 2.93% (active) |
| N#CC1=C(c2ccco2)Nc2c(c(-c3ccccc3)nn2-c2ccccc2)C12C(=O)Nc1ccc(Br)cc12 (stereo not given) | 87% | 56.2% | 5.11% (active) | 59.8% | 65.9% | 49.3% | 55.9% | 124% | 35.5% | 36.2% |
| O=C(c1ccc(Cl)cc1)C1[C@H](c2ccccc2Cl)[C@@H](c2ccccc2)NC12C(=O)Nc1ccc(Br)cc12 (stereo not given in full) | -89.9% (active) | -42.2% (active) | -83.9% (active) | -97.5% (active) | -2.31% (active) | -69.2% (active) | -47.6% (active) | -48% (active) | -13.5% (active) | -24.5% (active) |
| CC[C@]12C=CCN3CC[C@@]4(c5ccc(OC)cc5N(C)[C@H]4[C@@](O)(C(=O)OC)[C@@H]1OC(=O)CCC[P+](c1ccc(OC)cc1)(c1ccc(OC)cc1)c1ccc(OC)cc1)[C@@H]32 | -90.6% (active) | -85% (active) | -93.4% (active) | -56.8% (active) | -90.7% (active) | -95.8% (active) | -93.4% (active) | -83.2% (active) | -71.2% (active) | -36.7% (active) |
| c1n[nH]cc1-c1nc2ccc3[nH]ncc3c2c2c1CC1(CCOCC1)CC2 | 24.5% | 55.3% | 28.8% | 55.4% | 29.2% | 22.1% | 4.86% (active) | -3.86% (active) | 19.3% | 22.2% |
| Nc1cc(-c2c[nH]c3ccc(Br)cc23)nc2cc(-c3c[nH]c4ccccc34)nn12 | -66.8% (active) | -67.5% (active) | -66.3% (active) | -54% (active) | -57.3% (active) | -35.5% (active) | -48.6% (active) | -77.3% (active) | -13.8% (active) | 3.76% (active) |
| COc1ccccc1NC(=O)N/N=C/c1c[nH]c2ccccc12 | -24.9% (active) | 12.3% | 23.2% | 39.1% | 33.2% | 25.8% | 42% | 60.6% | 17.4% | 7.13% (active) |
| CC1=NN(C2=NC(=O)C(CC(=O)Nc3ccccc3C(F)(F)F)S2)C(c2ccc(N(C)C)cc2)C1 (stereo not given) | 65.2% | 48.5% | 46.5% | 41.6% | 71.5% | 35.8% | 71% | 79.2% | 36.9% | 28.4% |
| COC(=O)c1cc(C(=O)CBr)n2c1ccc1c3ccccc3ccc12 | 113% | 60.1% | 51.1% | 24.3% | 84.3% | 17.4% | 54% | 101% | 14% | 6.44% (active) |
| COc1ccc(N=Nc2c(N)nn3c(-c4ccc(F)cc4)ccnc23)cc1 | 102% | 80.4% | 89% | 99.6% | 106% | 110% | 94.5% | 108% | 59.9% | 85.5% |
| Cc1[nH]nc2ccc3nc(-c4cn[nH]c4C(F)(F)F)c4c(c3c12)CCCC4 | -68.2% (active) | -40.5% (active) | -22.4% (active) | -30.5% (active) | -56.2% (active) | 1.85% (active) | -9.8% (active) | -61.1% (active) | -12.1% (active) | 2.2% (active) |
